VACV Venus inh = inhibitors of vaccinia virus (Venus reporter) | Vaccinia virus Venus reporter expression, fluorescence | Potency, µM (highest dose often 36.5 µM), inactives show at the top dose activity change, negative = inhibition, hits mostly inhibitors | 330,000 tested, 0.46% active; calls by dose curve; tested in A549 cells; further: potency means the concentration at half of the fitted maximal effect; nearly all actives have a fitted effect of over 30% in size
HCV inhibitor = inhibitors of hepatitis C virus infection; Huh7.5.1 HCVcc-Cre infection, luciferase reporter, 44 h; 340,000 tested, 3.4% active; Potency, µM (titrated, usually from 41.8 µM), for the others: at the top dose activity change, negative = inhibition, actives largely listed as inhibitors; active means well fitted inhibition curve with a large enough effect; inconclusive means small, poorly fitted or top-dose-only effect, or another doubt; inactive means no such curve, though single readings can be large or run the other way; further: potency means the concentration at half of the fitted maximal effect
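Compounds are dispensed onto cells plated 4 h earlier at 1,000 per well, with HCVcc-Cre virus (about 0.5 moi) added next. Following 44 h of culture, luminescent signal is measured for 15 sec after 15 min with substrate at room temperature.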
Vaccinia mCherry = vaccinia inhibition (mCherry reporter); Vaccinia virus mCherry reporter infection, fluorescence; Potency, µM (doses to about 36.5 µM), for inactives: at the highest dose activity change, negative = inhibition, most hits filed as inhibitors; 310,000 tested, 0.63% active; calls by dose curve; tested in A549 cells; further: potency means the concentration at half of the fitted maximal effect; nearly all actives have a fitted effect of over 35% in size
HCMV antiviral = human cytomegalovirus inhibition. HFF cells, HCMV-luciferase reporter, 72 h; hits give low values. activity change, negative = inhibition, % at 57.5 µM. 410,000 tested, 4.5% active; in the data active means activity change below about -60%; inconclusive means no clear call, values can overlap the other calls; inactive means above about -39%
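Human foreskin fibroblasts infected with luciferase-reporter HCMV at MOI 1 PFU/cell, compounds at two doses. Luciferase measured 72 h post infection; normalized to buffer-only basal and Salinomycin (10uM) controls.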
LASV entry inh = Lassa virus entry inhibition; 300,000 tested, 1.2% active; AID 540256; Lassa virus pseudotype entry inhibition, cell reporter; Potency, µM (titrated, usually from 37.9 µM), for inactives: at the top dose activity change, negative = inhibition, actives largely listed as inhibitors; calls by dose curve; tested in HEK293 cells; further: potency means the concentration at half of the fitted maximal effect; nearly all actives have a fitted effect of over 50% in size
Marburg entry inh = inhibitors of Marburg virus binding or cell entry | Marburg virus pseudotyped entry inhibition, cell reporter | Potency, µM (titrated, usually from 37.8 µM), inactives show at the highest dose activity change, negative = inhibition, most hits filed as inhibitors | 300,000 tested, 1.8% active | AID 540276; calls by dose curve; tested in HEK293 cells; further: potency means the concentration at half of the fitted maximal effect
Starred values were filed as active, the others as inactive; i = inactive; ? = inconclusive; . = no result shown; ! = repeats disagree; [ ] = another dose, or the depositor's remark. This is a sample that favours compounds with a hit; in the whole collection about 7.8% have one here. On the % scale 0 is the no-effect control and ±100 the full control effect.

SMILES	VACV Venus inh	HCV inhibitor	Vaccinia mCherry	HCMV antiviral	LASV entry inh	Marburg entry inh
CCn1c(COc2ccc(Cl)cc2)nnc1SCc1nc2ccccc2[nH]1	.	?	.	?	0.2%	?
O=C(COC(=O)c1c2ccccc2cc2ccccc12)NCC(F)(F)F	?	11.2µM*	-23.0%	-19.0	-13.5%	-3.4%
CC(=O)c1ccccc1NC(C(=O)NC1CCCCC1)C(C)C (stereo not given)	.	.	.	6.5	.	.
Cc1nc(Nc2ccncc2)c2oc3ccccc3c2n1	.	8.91µM*	.	-98.3*	28.1%	?
O=C1C(=O)N(C2CCN(C(=O)c3ccc(Cl)cc3)CC2)CCN1Cc1ccc(F)cc1	5.1%	.	-8.2%	15.7	6.3%[46.1 µM]	.
CCN(C(=O)COc1cc(=O)n(C)c2ccccc12)c1cccc(C(F)(F)F)c1	-6.8%	.	-13.2%	-38.8	-2.2%[46.1 µM]	?
COc1ccc(-n2c(C)c(C(C)=O)c3cc(OC(=O)c4ccc(C)cc4)ccc32)cc1	-0.4%	.	-2.0%	-74.9*	-24.3%[46.1 µM]	.
COc1ccccc1OCC(=O)Nc1cccc(-c2nnc(-c3ccco3)o2)c1	-15.1%	?	-10.7%	120.8	?	6.31µM*
Cc1cc(-c2cc(F)cc3c2OC(CNC(=O)CCn2cncn2)C3)ccc1F (stereo not given)	-0.6%	.	-13.7%	.	.	.
Cc1nc(C(=O)Nc2cc(F)cc(Cl)c2)sc1C1(C)CC(c2ccccc2)=NO1 (stereo not given)	?	14.1µM*	-14.3%	?	.	.
O=C(Nc1ccccc1)[C@@H]1CCCN1S(=O)(=O)c1ccc(Cl)cc1	-0.8%	-1.0%	i	-29.2	15.8%	-15.1%
CC(=O)OCC1(C)CN(c2ccccc2)NC1=O (stereo not given)	.	-1.2%	.	-62.1*	.	.
N#Cc1ccc(CN2CCN(C(=O)c3ccc(S(=O)(=O)NCc4ccco4)cc3)CC2)cc1	.	6.31µM*	.	0.0	.	.
CN(C)CC(=O)N1CC(=O)N2[C@H](CO)[C@@H](c3ccc(Br)cc3)[C@H]2C1	.	.	.	-8.5	.	.
CC(C)(C)OC(=O)N(CCc1ccccc1)Cc1ccc(OCc2cccc(NC(=O)C3CCC3)c2)cc1	-19.2%	?	-10.0%	?	.	.
CS(=O)(=O)CCNCc1ccc(-c2ccc3ncnc(Nc4ccc(OCc5cccc(C(F)(F)F)c5)cc4)c3c2)o1	.	.	.	.	28.1µM*	.
COc1ccc2c(CNCCc3cccs3)c(C(=O)O)n(Cc3ccc(F)cc3Cl)c2c1	?	.	?	13.9	?	.
CC1=CC(C)(C)NC(=S)N1c1ccc2ccccc2c1	-7.4%	?	-24.2%	?	-9.1%[46.1 µM]	-34.4%[46.1 µM]
CC(C)(CNC(=O)c1cc([N+](=O)[O-])ccc1N1CCC(Cc2ccccc2)CC1)N1CCOCC1	.	?	.	-63.4*	.	.
O=c1c(Cl)c(N2CCN(c3ccc(F)cc3)CC2)cnn1C12CC3CC(CC(C3)C1)C2	-11.3%	-0.5%	?	-62.6*	-44.8%	?
O=C(NCC(=O)N1CCCCC1)c1sc2ccccc2c1Cl	.	2.2%	.	18.3	.	.
COC(=O)C1=C(C)N(Cc2ccccc2)C(=NCC(C)C)NC1c1cccc(C(F)(F)F)c1 (stereo not given)	.	.	.	.	?	9.1%[14.2 µM]
CCOC(=O)/C(C#N)=C(C)/C=C1\Sc2ccccc2N1CC	-23.5%	?	-21.5%	91.5	19.6%	?
COc1ccc(N2CCN(c3oc(-c4ccc(OC)c(OC)c4)nc3C#N)CC2)cc1	-7.4%	20.7%	-15.0%	49.6	20.0%	-10.5%
CCCc1ccc(C(=O)NC(=O)c2ccccc2O)cc1	-1.6%[7.34 µM]	?	i[7.34 µM]	-88.5*	10µM*	8.91µM*
SMILES	VACV Venus inh	HCV inhibitor	Vaccinia mCherry	HCMV antiviral	LASV entry inh	Marburg entry inh
O=[N+]([O-])c1ccc(N/N=C2/CCCCC2c2ccccn2)cc1 (stereo not given)	-5.8%	?	-21.5%	16.6	?	1.12µM*
O=C(Nc1ccc2c(c1)OCO2)N[C@H]1CC[C@@]23CCCN2C(=O)CCC[C@H]3C1Cc1ccccc1 (stereo not given in full)	.	.	.	32.5	.	.
CC1(C)C=Cc2c(c3c(c4c(=O)c(-c5ccc(O)cc5)coc24)OC(C)(C)CC3)O1	-25.1%	-60.5%	-29.3%	-19.7	.	.
CCOc1ccc(-c2ccc(/C=C3/C(=N)N4C=CSC4=NC3=O)o2)c([N+](=O)[O-])c1	-3.1%	11.2µM*	i	18.4	0.7%	-18.4%
CCOc1ccccc1N/C(=N/c1nc(C)cc(C)n1)NC(=O)Nc1ccc(Cl)c(Cl)c1	.	3.8%	.	.	7.8%	34.9%
CO[C@H]1[C@H](NC(=O)c2ccsc2)c2ccccc2C12CCN(Cc1cc3ccccc3o1)CC2	-13.9%	.	-20.8%	.	.	.
O=C(COC(=O)c1ccc(O)cc1O)N=c1sccn1Cc1ccccc1Cl	-22.6%	7.94µM*	?	-28.1	?	?
COc1ccc(-c2[nH]nc3nc(N4CCN(C(=O)c5ccoc5)CC4)cc(C(F)(F)F)c23)cc1	?	.	-27.4%	-77.2*	.	.
